Compounds with a hit are over-represented: about 0.28% of the library has one in this group of screens.
mcGAS lum = inhibitors of mouse cGAS; recombinant cGAS, Kinase-Glo ATP depletion luminescence; Q8C6L5; inhibition, % at 12.5 µM; 160,000 tested, 0.15% active;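 further: 0% = negative control wells and 100% = reference inhibitor with no enzyme activity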
hcGAS lum = human cGAS inhibition; recombinant h-cGAS, ATP depletion, Kinase-Glo luminescence; Q8N884; inhibition, % at 12.5 µM; 290,000 tested, 0.081% active;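 further: 0% = vehicle reaction and 100% = reaction without DNA for no activity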
Target sequence (Q8N884 whole entry, looked up): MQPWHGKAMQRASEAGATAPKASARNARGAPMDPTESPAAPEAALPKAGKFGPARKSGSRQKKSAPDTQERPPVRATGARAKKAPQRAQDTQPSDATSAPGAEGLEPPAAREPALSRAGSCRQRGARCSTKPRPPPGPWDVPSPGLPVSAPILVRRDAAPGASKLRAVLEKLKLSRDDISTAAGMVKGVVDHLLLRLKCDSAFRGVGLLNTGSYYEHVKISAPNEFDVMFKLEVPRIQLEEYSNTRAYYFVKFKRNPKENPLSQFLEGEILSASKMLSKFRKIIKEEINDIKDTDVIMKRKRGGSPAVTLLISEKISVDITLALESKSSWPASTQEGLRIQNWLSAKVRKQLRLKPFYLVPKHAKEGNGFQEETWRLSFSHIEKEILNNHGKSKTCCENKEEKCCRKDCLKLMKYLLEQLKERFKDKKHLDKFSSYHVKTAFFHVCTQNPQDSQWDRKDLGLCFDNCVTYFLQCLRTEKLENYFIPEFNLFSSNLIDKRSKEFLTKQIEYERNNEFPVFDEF
NPYLR7 ag = activates Aedes aegypti NPYLR7 receptor; HEK293T NPYLR7/Galpha15, GCaMP6s calcium fluorescence; activation, % at 10 µM; 270,000 tested, 0.15% active; in the data active means activation above about 40%;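 further: 0% = vehicle and 100% = reference agonist at the receptor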
The depositor's hits bear a star; ! = a repeat was not active. Unless noted, no stated cut-off is given here; in the data, active means inhibition above about 40%; inactive means the rest.

How did O=C(O[C@@H]1Cc2c(O)cc(O)cc2O[C@@H]1c1cc(O)c(O)c(O)c1)c1cc(O)c(O)c(O)c1 do in these assays?
hcGAS lum: 73*!; NPYLR7 ag: -10

What do the screens show for `N#CC(C#N)=C1C=C2C=C(N3CCCCC3)CCC2CC1` (stereo unspecified)?
mcGAS lum: -5; hcGAS lum: -12; NPYLR7 ag: 116*

What do the screens show for `CN(c1ccccc1)S(=O)(=O)c1cccc(NS(=O)(=O)c2cc(Cl)ccc2Cl)c1`?
hcGAS lum: -1; NPYLR7 ag: -10

What do the screens show for `CC(C)(C)C1CCc2sc(C(=O)N3CCNC(=O)C3)cc2C1` (stereo unspecified)?
mcGAS lum: 93*; hcGAS lum: -11; NPYLR7 ag: 6

How did COc1ccc(CN2C(=O)c3ccccc3C2=O)cc1F do in these assays?
hcGAS lum: -1; NPYLR7 ag: 8

What do the screens show for `CC1(C)OCC(C2OC(Nc3cccc(CC(=O)NCCCn4ccnc4)c3)[C@H]3OC(C)(C)O[C@@H]23)O1` (stereo partly specified)?
mcGAS lum: 1; hcGAS lum: -1; NPYLR7 ag: -8

Results for O=C1/C(=C/c2cccc(Cl)c2)Oc2c1ccc(O)c2CN1CCN(CCO)CC1 ?
mcGAS lum: 12; hcGAS lum: 15; NPYLR7 ag: 50*

How did NS(=O)(=O)c1ccc(CCN2C(=O)c3cccc4cccc(c34)C2=O)cc1 do in these assays?
mcGAS lum: -2; hcGAS lum: 1; NPYLR7 ag: -4

How did CCOc1cc(C=C(C#N)S(C)(=O)=O)ccc1OC do in these assays?
mcGAS lum: -5; hcGAS lum: -5; NPYLR7 ag: 6

What do the screens show for `Cc1ccc(CN(Cc2ccc3c(c2)OCO3)C(=O)CN(CC2CCCO2)C(=O)Nc2ccc(F)cc2F)o1` (stereo unspecified)?
mcGAS lum: -3; hcGAS lum: -4; NPYLR7 ag: 12

Results for Cc1cccc(Nc2ccnc(Nc3cccc(C(=O)NCCc4cnc[nH]4)c3)n2)c1 ?
hcGAS lum: -3; NPYLR7 ag: 10

How did CCOC(=O)c1cn2cc(Br)nc(NC(C)CC)c2n1 (stereo unspecified) do in these assays?
hcGAS lum: -3

Results for CC(NC(=O)CCc1nc2ccccc2c(=O)[nH]1)C1CC2CCC1C2 (stereo unspecified) ?
hcGAS lum: -5; NPYLR7 ag: 13

What do the screens show for `Cc1ccc(N=c2c([N+](=O)[O-])nn(-c3ccc(Cl)cc3)n2O)cc1Br`?
hcGAS lum: -8; NPYLR7 ag: -2

How did COc1ccc(C(=O)N(Cc2cccnc2)c2nc3c(F)cc(F)cc3s2)cc1 do in these assays?
mcGAS lum: -6; hcGAS lum: -4; NPYLR7 ag: -8

Results for COc1cc(C=C(C#N)S(=O)(=O)c2ccc(F)cc2)cc(OC)c1OC ?
hcGAS lum: -9; NPYLR7 ag: 11

Results for Cc1ccc2nc(Cn3cc(C(F)(F)F)cc(Cl)c3=O)cc(=O)n2c1 ?
hcGAS lum: -1; NPYLR7 ag: 3

Results for COC(=O)c1c(C)cc(OC(=O)c2c(C)cc(O)c(C=O)c2O)c(C)c1O ?
mcGAS lum: -4; hcGAS lum: -4

What do the screens show for `O=C(O)CN(CC(=O)O)Cc1cc2c(-c3ccccc3C(=O)O)c3cc(CN(CC(=O)O)CC(=O)O)c(=O)cc-3oc2cc1O`?
mcGAS lum: -1; hcGAS lum: -3

What do the screens show for `CCN(Cc1csc(COc2cccc(C)c2C)n1)C(=O)c1ccccc1F`?
mcGAS lum: 88*; hcGAS lum: -3; NPYLR7 ag: 25

How did O=C1C(=Cc2ccc(OC(F)F)cc2OC(F)F)Oc2cc(O)ccc21 do in these assays?
hcGAS lum: -5; NPYLR7 ag: 41*

Results for COc1ccc(CCN2COc3ccc4c(c3C2)O/C(=C\c2cccnc2)C4=O)cc1 ?
mcGAS lum: -8; hcGAS lum: -2; NPYLR7 ag: 46*

How did O=C(NC(c1ccccc1)C1CC1)c1cc(F)cc(F)c1 (stereo unspecified) do in these assays?
hcGAS lum: -7; NPYLR7 ag: 0

What do the screens show for `CC(=O)[C@]1(O)Cc2c(O)c3c(c(O)c2[C@@H](O[C@H]2C[C@H](N)[C@H](O)[C@H](C)O2)C1)C(=O)c1ccccc1C3=O`?
mcGAS lum: 96*; hcGAS lum: 69*; NPYLR7 ag: 100*

Results for CCc1c2ccc(C)n2cc[n+]1CC ?
hcGAS lum: -2; NPYLR7 ag: -15

How did Fc1cccc(F)c1-c1nc2ccccc2[nH]1 do in these assays?
mcGAS lum: -6; hcGAS lum: -3; NPYLR7 ag: 0

How did COc1ccc(S(=O)(=O)Oc2ccc(-c3nc4ccc(Br)cn4c3NC(C)(C)CC(C)(C)C)cc2OC)cc1 do in these assays?
mcGAS lum: -10; hcGAS lum: -6; NPYLR7 ag: 7

Results for Cn1ccnc1SCC(=O)c1cc(I)c(O)c(I)c1 ?
mcGAS lum: 76*; hcGAS lum: 8; NPYLR7 ag: -1

How did C=C(C)CNC(=O)c1sc2ccc(OC)cc2c1Cl do in these assays?
mcGAS lum: -3; hcGAS lum: -2; NPYLR7 ag: 2

Results for CC(C)(C)OC(=O)NCC1CCCCC1OC(=O)C1CCOCC1 (stereo unspecified) ?
hcGAS lum: -9; NPYLR7 ag: -1

How did O=c1oc2c(CN3CCN(CCO)CC3)c(O)ccc2cc1-c1ccccn1 do in these assays?
hcGAS lum: -7; NPYLR7 ag: 10

Screening data as filed in PubChem BioAssay.
